# Records with an inconclusive call do not appear. Unmarked numbers belong to inactive results. Calls of active or inactive are those of the source. Calls follow the shape of the dose curve; as a rule, active = well fitted inhibition curve with a large enough effect; inconclusive = small, poorly fitted or top-dose-only effect; inactive = flat fitted curve, though single readings scatter. Where a SMILES comes first, the peptide text is derived from it. Bridges are numbered along the chain shown (N, C = ends). [ ]: non-standard residue; d: D form. The star is where a group is joined. ξ: configuration not given here. d(aThr) = C[C@@H](O)[C@@H](N)C(=O)O; ξThr(3R) = C[C@@H](O)C(N)C(=O)O; X3 = CC[C@@H](C)CCCCC(=O)*; dDab = NCC[C@@H](N)C(=O)O
# Target: Voltage-gated inwardly rectifying potassium channel KCNH2 (Homo sapiens) (UniProt Q12809)
# Sequence (Q12809 whole entry, looked up): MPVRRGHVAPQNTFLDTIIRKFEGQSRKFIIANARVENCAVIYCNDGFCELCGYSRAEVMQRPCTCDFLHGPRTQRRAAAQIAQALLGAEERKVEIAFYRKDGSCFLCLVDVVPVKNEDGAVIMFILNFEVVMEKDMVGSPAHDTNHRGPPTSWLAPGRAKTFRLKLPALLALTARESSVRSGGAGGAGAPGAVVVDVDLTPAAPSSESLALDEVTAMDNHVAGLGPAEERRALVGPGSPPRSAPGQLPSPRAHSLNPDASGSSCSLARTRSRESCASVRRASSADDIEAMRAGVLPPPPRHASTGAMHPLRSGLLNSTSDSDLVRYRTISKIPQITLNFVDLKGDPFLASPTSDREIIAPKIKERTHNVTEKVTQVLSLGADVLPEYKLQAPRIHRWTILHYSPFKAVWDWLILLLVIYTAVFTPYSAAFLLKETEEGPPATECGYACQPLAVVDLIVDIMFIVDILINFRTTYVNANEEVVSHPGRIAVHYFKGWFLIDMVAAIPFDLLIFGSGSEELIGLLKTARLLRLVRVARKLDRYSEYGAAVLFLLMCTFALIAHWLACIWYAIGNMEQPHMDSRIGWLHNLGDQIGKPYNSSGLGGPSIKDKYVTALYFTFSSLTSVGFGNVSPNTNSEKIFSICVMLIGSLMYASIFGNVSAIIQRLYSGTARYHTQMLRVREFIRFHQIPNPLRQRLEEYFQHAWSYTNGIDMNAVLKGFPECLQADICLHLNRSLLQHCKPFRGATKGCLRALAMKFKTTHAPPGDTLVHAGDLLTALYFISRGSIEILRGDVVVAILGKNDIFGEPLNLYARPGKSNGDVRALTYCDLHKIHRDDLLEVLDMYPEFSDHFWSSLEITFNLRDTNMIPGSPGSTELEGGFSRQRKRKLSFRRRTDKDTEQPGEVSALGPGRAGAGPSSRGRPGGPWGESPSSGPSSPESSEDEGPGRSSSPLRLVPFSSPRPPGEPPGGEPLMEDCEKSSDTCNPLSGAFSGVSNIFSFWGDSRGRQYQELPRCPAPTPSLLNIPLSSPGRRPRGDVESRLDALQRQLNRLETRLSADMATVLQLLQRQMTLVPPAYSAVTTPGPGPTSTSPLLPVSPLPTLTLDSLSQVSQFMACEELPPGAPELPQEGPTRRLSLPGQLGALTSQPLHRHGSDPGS
# Experiment: qHTS Assay for Small Molecule Inhibitors of the Human hERG Channel Activity (AID 588834);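 also: lower thallium flux fluorescence means stronger hERG block; nearly all actives have a fitted effect of over 50% in size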; as to activity change, negative = inhibition: top concentration of the series differs between compounds
# Conditions: U2OS BacMam hERG, FluxOR thallium flux fluorescence; series mostly up to 46.1 µM; activity change, negative = inhibition: at the top concentration
# How it was run: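 Cells were infected with hERG-BacMam virus for 4 hrs at room temperature, grown overnight, then seeded at 2000/well. After dye loading and roughly 10 min compound treatment, thallium influx was triggered and fluorescence recorded.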
# % is scaled to controls: 0 for no effect and ±100 for the full control effect; potency is read from the fitted curve at half-maximal effect.
Structure (SMILES),"activity change, negative = inhibition",Potency
CC1(C)[C@H]2CC[C@]1(C)[C@H](O)C2,29%,
CN1CCN(C(c2ccccc2)c2ccc(Cl)cc2)CC1 (centres undefined),,5.62 µM (active)
O=C(O)[C@@H]1C[C@H](CP(=O)(O)O)CCN1,8.36%,
CN[C@@H]1[C@H](O[C@H]2[C@H](O[C@H]3[C@H](O)[C@@H](O)[C@H](N=C(N)N)[C@@H](O)[C@@H]3N=C(N)N)O[C@@H](C)[C@]2(O)CO)O[C@@H](CO)[C@H](O)[C@H]1O,17.2%,
CCCCCCCCCCCC(=O)OC[C@@H](O)C1OC[C@H](O)[C@H]1O (some centres undefined),13.1%,
CCN(CC)C(=O)[C@]1(c2ccccc2)C[C@@H]1CN,12.1%,
Cc1cccc(C)c1Nc1ncccc1C(=O)O,-14.1%,
COc1ccc2cc([C@H](C)CO)ccc2c1,6.8%,
CC/C=C\C/C=C\C/C=C\C/C=C\C/C=C\C/C=C\CCC(=O)O,3.04%,
COc1cc2c(cc1OC)[C@@H](c1ccccc1)CN(C)CC2,-17.4%,
CC(CN1c2ccccc2Sc2cccnc21)N(C)C (centres undefined),,0.891 µM (active)
CC(=O)N[C@@H]([C@@H](O)[C@H](O)[C@H](O)CO)[C@@H](O)CC(=O)C(=O)O,17.7%,
CC(C)N1CCN(c2ccc(OC[C@H]3CO[C@](Cn4cncn4)(c4ccc(Cl)cc4Cl)O3)cc2)CC1,,8.91 µM (active)
CC[C@@H](C(=O)[C@@H](C)[C@@H](O)[C@H](C)[C@@H]1O[C@@H]([C@@H](CC)C(=O)O)CC[C@@H]1C)[C@H]1O[C@]2(C=C[C@@H](O)[C@]3(CC[C@@](C)([C@H]4CC[C@](O)(CC)[C@H](C)O4)O3)O2)[C@H](C)C[C@@H]1C,22.7%,
C#C[C@]1(O)CC[C@H]2[C@@H]3CCC4=C(CCC(=O)C4)[C@H]3CC[C@@]21C,16.2% [at 20.6 µM],
CC(=O)O[C@@H]1CC2CCC1(C)C2(C)C (some centres undefined),-6.52%,
C=O,10.7%,
NS(=O)(=O)c1cc2c(cc1Cl)NC(Cc1ccccc1)NS2(=O)=O (centres undefined),0.179%,
CCOC(=O)Oc1c(OC)cc(C(=O)O[C@@H]2C[C@@H]3CN4CCc5c([nH]c6cc(OC)ccc56)[C@H]4C[C@@H]3[C@H](C(=O)OC)[C@H]2OC)cc1OC,,2.24 µM (active)
C=C1CC[C@H](O)CC1=C/C=C1\CCC[C@]2(C)[C@@H]([C@H](C)/C=C/[C@H](C)C(C)C)CC[C@@H]12,-9.25%,
COC(=O)[C@H]1[C@H]2C[C@@H]3c4[nH]c5cc(OC)ccc5c4CCN3C[C@H]2C[C@H](OC)[C@@H]1OC,,4.47 µM (active)
COc1ccc(C(=O)/C(Br)=C\C(=O)O)cc1,0.875%,
C[C@@H]1NC(=O)[C@@H](N)CNC(=O)[C@H](C2CCNC(N)=N2)NC(=O)/C(=C/NC(N)=O)NC(=O)[C@H](CNC(=O)C[C@@H](N)CCCN)NC1=O (some centres undefined),23.3%,
Cc1c(N)nc([C@H](CC(N)=O)NC[C@H](N)C(N)=O)nc1C(=O)N[C@H](C(=O)N[C@H](C)[C@@H](O)[C@H](C)C(=O)N[C@H](C(=O)NCCc1nc(-c2nc(C(=O)NCCCCN=C(N)N)cs2)cs1)[C@@H](C)O)[C@@H](O[C@@H]1O[C@@H](CO)[C@@H](O)[C@H](O)[C@@H]1O[C@H]1O[C@H](CO)[C@@H](O)[C@H](OC(N)=O)[C@@H]1O)c1cnc[nH]1,-4.86%,
CCC(=O)OC(OP(=O)(CCCCc1ccccc1)CC(=O)N1C[C@H](C2CCCCC2)C[C@H]1C(=O)O)C(C)C (some centres undefined),-4.65%,
CO[C@H]1C[C@H](O[C@H]2[C@H](C)[C@@H](O[C@@H]3O[C@H](C)C[C@H](N(C)C)[C@H]3O)[C@@H](C)C[C@]3(CO3)C(=O)[C@H](C)[C@@H](O)[C@@H](C)[C@@H](C)OC(=O)[C@@H]2C)O[C@@H](C)[C@@H]1O,1.18% [at 20.6 µM],
CC(C)(C)c1ccc(CN2CCN(C(c3ccccc3)c3ccc(Cl)cc3)CC2)cc1 (centres undefined),,2.82 µM (active)
CC(C)C[C@H](NC(=O)[C@@H](Cc1c[nH]c2ccccc12)NC(=O)[C@H](Cc1ccc(O)cc1)NC(=O)[C@H](CO)NC(=O)[C@H](Cc1c[nH]c2ccccc12)NC(=O)[C@H](Cc1cnc[nH]1)NC(=O)[C@@H]1CCC(=O)N1)C(=O)N[C@@H](CCCN=C(N)N)C(=O)N1CCC[C@@H]1C(=O)NCC(N)=O,-6.85%,
CC[C@@H](C)CCCCC(=O)N[C@H](CCN)C(=O)N[C@@H](C(=O)N[C@H](CCN)C(=O)N[C@@H]1CCNC(=O)C([C@@H](C)O)NC(=O)[C@@H](CCN)NC(=O)[C@@H](CCN)NC(=O)[C@@H](CC(C)C)NC(=O)[C@@H](Cc2ccccc2)NC(=O)[C@@H](CCN)NC1=O)[C@@H](C)O (stereo partly drawn) (X3-[dDab][d(aThr)][dDab][dDab][dDab][dF][dL][dDab][dDab][ξThr(3R)]; lactam 4-C),2.11%,
